The whole screen tested about 1,800 compounds, of which about 710 (39%) were called active. About 28% were inconclusive and are not listed. Only a sample is shown. Entries with a potency or affinity are not part of this list. A number with no mark means an inactive call.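 How the source made its calls: active means luciferase signal rise whose fitted curve crosses a set activity limit at or below the top valid tested dose; inconclusive means flat fit with 30 to 70% rise, or poor fit; inactive means signal falling, flat within 30%, or crossing above top dose.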
assay: reporter signal increase, D54 LucT cells – cell-based, luminescence, cherry pick, counter-screen for N-linked glycosylation inhibitor project, dose response (AID 624404); conditions: D54 LucT luciferase reporter counterscreen, 24 h; series mostly up to 19.5 µM; activity increase (luciferase signal): at the top concentration;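 further: 0% = median neutral control signal and 100% = twice that signal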

Structure (SMILES)	activity increase (luciferase signal) [%]
COc1cc(NC(=O)c2ccccc2F)ccc1NC(=O)c1cc2ccccc2o1	8.43
COC(=O)c1ccccc1-c1ccc(C(c2c(C)[nH][nH]c2=O)c2c(C)[nH][nH]c2=O)o1	-10.3
COc1cc(C2Sc3ccccc3NC3=C2C(=O)OC3)cc(OC)c1OC (stereo unspecified)	42.2
CCOc1cc(NC(=O)CCl)c(OCC)cc1NC(=O)CCl	11
Cc1cnc(NC(=O)c2cc(S(=O)(=O)N(C)C)ccc2N2CCCC2)s1	-29.3
CCc1cccc(NC(=O)c2cc(S(=O)(=O)N(C)C)ccc2N2CCCC2)c1	23
CCOc1ccc(OCC)c(NC(=O)c2nnn(CC(=O)Nc3cc(C)cc(C)c3)c2N)c1	37.3
CN(C)/N=C/c1ccc(Sc2ccc([N+](=O)[O-])cc2[N+](=O)[O-])o1	4.59
COc1cc2c(cc1OC)C(C)N(C(=O)Nc1ccccc1)CC2 (stereo unspecified)	55.9
COc1ccc(C(=O)/C=C/Sc2nc3ccccc3o2)cc1	40.7
COc1ccc(CCn2c(Br)nc3c2c(=O)[nH]c(=O)n3C)cc1	57.4
COc1cc(/C=N/Nc2nc3c(c(=O)n(C)c(=O)n3C)n2Cc2ccccc2)ccc1OC(=O)c1ccco1	-6.13
COc1cc(C2CC(=O)N(c3ccc(C)cc3)C(=O)C2)cc(OC)c1OC	12.2
CC(C)c1ccc(NC(=O)CN2C(=O)NC3(CCCCCCC3)C2=O)cc1	72.3
CCN(CC)S(=O)(=O)c1cccc(NC(=O)CN2C(=O)NC3(CCC(C)CC3)C2=O)c1 (stereo unspecified)	8.57
NC(=O)c1ccc2c(=O)n3c(-c4cc(Cl)c(N)c(Cl)c4)csc3nc2c1	15.3
OCC1OC(n2cnc3c(=S)nc[nH]c32)CC1O (stereo unspecified)	6.1
Cc1cccn2c(=O)c3cc(C(=O)N4CCCCC4)sc3nc12	51.5
Cc1cccn2c(=O)c3cc(C(=O)NC4CCCC4)n(C)c3nc12	32.5
Cc1cccn2c(=O)c3cc(C(=O)NC4CCCC4)c(=N)n(CC4CCCO4)c3nc12 (stereo unspecified)	-16.3
Cc1cccn2c(=O)c3cc(C(=O)NC4CCCC4)c(=N)n(CCc4ccccc4)c3nc12	-47.6

Structure (SMILES)	activity increase (luciferase signal) [%]
CCN(CC)CCOc1ccc2c(c1)C(=NNC(=O)c1ccccn1)c1cc(OCCN(CC)CC)ccc1-2	-83.9
O=C(CCl)Nc1ccc(Sc2ccc(NC(=O)CCl)cc2)cc1	-72.8
CC(C)Oc1ccc(C(=O)/C=C2/C(=O)Nc3ccccc32)cc1	19.1
CCc1ccc(NC(=O)Cn2c(=O)n(CCC(=O)NC3CCN(Cc4ccccc4)CC3)c(=O)c3ccccc32)cc1	-6.28
Cc1[nH][nH]c(=O)c1C(c1ccc(-c2cccc(Cl)c2)o1)c1c(C)[nH][nH]c1=O	32.4
Cc1[nH][nH]c(=O)c1C(c1ccc(-c2ccc(F)cc2)o1)c1c(C)[nH][nH]c1=O	31.7
CC1(C(=O)Nc2ccc(Cl)cc2)Cc2c(-c3ccc4c(c3)OCO4)ccnc2O1 (stereo unspecified)	27.1
CC1(C(=O)Nc2ccc3c(c2)OCO3)Cc2c(-c3ccc4c(c3)OCO4)ccnc2O1 (stereo unspecified)	15.3
CCOC(=O)c1cc2c(ccn2C)n1CC(=O)N1CCN(c2ccccc2)CC1	20.9
FC(F)(F)c1cccc(Sc2nc(-c3ccccc3)nnc2C(F)(F)F)c1	-9.88
Nc1nonc1-c1nc2ccccc2n1CC(=O)N/N=C\c1ccc(-c2ccc(Cl)cc2)o1	13.8
COc1ccc(C(=O)/C=C/c2ccc(OC(=O)c3cc(OC)c(OC)c(OC)c3)cc2)cc1	20.6
N=c1c(C(=O)NCc2ccco2)cc2c(=O)n3ccccc3nc2n1CCc1ccccc1	-10
COc1ccc(CCn2c(=N)c(S(=O)(=O)c3ccc(C)cc3)cc3c(=O)n4ccccc4nc32)cc1	255
Cc1ccc2nc3c(cc(C(N)=S)c(=N)n3CCCOC(C)C)c(=O)n2c1	17.8
CCOc1cc(/C=C/C(=O)c2ccc(C)cc2)ccc1OCC(=O)N(C)C	47.5
O=C(Nc1cccc(-n2cnnn2)c1)c1cc(Cl)ccc1Cl	19.6
c1ccc(CN2CCC(Nc3nc(-c4cccnc4)nc4ccccc34)CC2)cc1	-28.2
Cn1nc(-c2ccc(N3CCOCC3)c(NS(=O)(=O)c3ccccc3)c2)c2ccccc2c1=O	31.8
COc1ccc(N2CC(C(=O)Nc3cc(C(F)(F)F)ccc3N3CCCC3)CC2=O)c(OC)c1 (stereo unspecified)	11.6
CCc1ccc(N2CC(C(=O)Nc3ccccc3N3CCCC3)CC2=O)cc1 (stereo unspecified)	18.3

Structure (SMILES)	activity increase (luciferase signal) [%]
COc1ccc2nc3n(c(=O)c2c1)-c1cc2ccccc2cc1C(=O)NC3Cc1ccccc1 (stereo unspecified)	-29.2
COc1cccc(/C=N/NC(=O)c2[nH]nc3c2CCc2ccccc2-3)c1	19.5
Cc1ccc(C(c2cc(Cl)c3cccnc3c2O)N2CCN(C)CC2)cc1 (stereo unspecified)	-2.86
Cc1nc2c3cc(F)ccc3n(CCN3CCCCC3)c2s1	14.4
COc1ccc(F)cc1C1=CC(=O)C[C@H](c2ccc3c(c2)OCO3)C1	32.4
CN1C/C(=C\c2ccc(N3CCOCC3)cc2)C(=O)/C(=C/c2ccc(N3CCOCC3)cc2)C1	-37.8
COc1cc(-c2nc(-c3ccccc3)c(-c3cccs3)[nH]2)cc(OC)c1O	26.6
Cc1noc(C)c1COc1ccccc1C(=O)N1CCN(c2cccc(C(F)(F)F)c2)CC1	25.9
CN(C)c1ccc(/C=C/c2cc[n+](C)c3ccccc23)cc1	-17.1
COc1ccc(C2C(C(=O)Nc3cc(OC)c(OC)c(OC)c3)c3ccccc3C(=O)N2C)cc1 (stereo unspecified)	-0.8
Cn1cc(/C=N/n2cnc3scc(-c4ccc(Cl)cc4)c3c2=O)c2ccccc21	-4.96
Cc1[nH][nH]c(=O)c1C(c1ccc(-c2ccc(Cl)c(Cl)c2)o1)c1c(C)[nH][nH]c1=O	11
Cc1ccccc1OCC(O)CN1CCN(CCN2C(=O)c3cccc4cccc(c34)C2=O)CC1 (stereo unspecified)	-2.69
COc1cccc(OCC(O)CN2CCN(CCN3C(=O)c4cccc5cccc(c45)C3=O)CC2)c1 (stereo unspecified)	1.12
CC(C)CCN(C(=O)Cc1ccc(Cl)c(Cl)c1)c1c(N)n(Cc2ccccc2)c(=O)[nH]c1=O	6.92
CCN(CC)c1ccc(/C=C/c2cccc[n+]2C)c(OC)c1	-53.2
O=C(Cn1cnc2c(NCc3ccccc3)ncnc21)NCc1ccccc1	38.4
CC(=O)c1ccc(Nc2c3c(nc4ccccc24)CCCC3)cc1	32.1
COc1ccc(Nc2nc(N3CCCC3)nc3ccccc23)c(OC)c1	-0.901
